Test results reported in PubChem BioAssay AID504834 (National Center for Advancing Translational Sciences (NCATS), 2011).
Among all 320,000 compounds or so, about 22,000 (6.9%) were called active. A call without a number means that no potency is given here. About 27% were inconclusive and are not listed. This is one part of a sample in which actives are shown more often than they occur. Values without a mark were called inactive. Calls come from the whole dose curve; as a rule, active = well fitted inhibition curve with a large enough effect; inconclusive = small, poorly fitted or top-dose-only effect, or another doubt; inactive = no such curve, though single readings can be large or run the other way.

Assay: Primary qHTS for delayed death inhibitors of the malarial parasite plastid, 96 hour incubation
Settings: P. falciparum luciferase reporter growth; series mostly up to 28.7 µM
Summary of the method: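 Erythrocytes infected with luciferase-expressing P. falciparum were dispensed at 2% hematocrit and 0.05% parasitemia (final), then incubated with compounds 96 hours at 37 C in 5% CO2. Luminescence after detection reagent addition reported growth.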
Potency is the fitted concentration of half-maximal effect.

Row | Structure (SMILES) | Potency | activity change, negative = inhibition
1 | CC(=O)Nc1ccc(N2C(=O)C3C4C=CC(CC4)C3C2=O)cc1 (stereo unspecified) | inactive | –
2 | CCOc1ccccc1N1CCN(C(=O)c2ccc3[nH]c(C)c(C)c3c2)CC1 | inactive | –
3 | CCN1N=C(c2ccccc2)CCC1=O | inactive | –
4 | COc1ccc(C2=NN(C(=O)c3ccccc3C(=O)O)C(c3ccccc3O)C2)cc1 (stereo unspecified) | inactive | –
5 | COc1ccc(CC(=O)OC(C)C(=O)Nc2ccc(S(N)(=O)=O)cc2)cc1 (stereo unspecified) | inactive | –
6 | CC(OC(=O)/C=C/c1ccccc1)C(=O)NC1CCCCC1C (stereo unspecified) | inactive | –
7 | O=C(COc1ccc2ccc(=O)oc2c1)NCC(O)c1ccccc1 (stereo unspecified) | inactive | –
8 | CCOCCCNC(=O)c1cn(CC(C)C)c(=O)c2c1c1ccccc1n2C | inactive | –
9 | O=C(NCCCN1CCOCC1)c1cc(-c2cccc(O)c2)on1 | inactive | –
10 | CC(C)c1cc(C(=O)N/N=C/C(Br)=C/c2ccccc2)n[nH]1 | 3.29 µM (active) | –
11 | Nc1nonc1-n1nnc(C(=O)N/N=C/C2CCCCC2)c1-c1ccccc1 | inactive | –
12 | Cc1ccccc1N1CCN(C2CCCN(C(=O)c3cn4c(C)cccc4n3)C2)CC1 (stereo unspecified) | inactive | –
13 | Cc1cccn2c(=O)nc(SCC(=O)NCc3ccccc3Cl)nc12 | inactive | –
14 | O=C(CSc1nc(Nc2ccccc2)nc(N2CCOCC2)n1)Nc1cc(Cl)ccc1O | 5.22 µM (active) | –
15 | CCN(Cc1ccccc1)S(=O)(=O)c1cc2c3c(c1)CCN3C(=O)CC2 | inactive | –
16 | N#Cc1ccc(/C=C2\CCn3c2nc2cc(C(=O)O)ccc2c3=O)cc1 | inactive | –
17 | CCN(CCn1cccn1)C(=O)CC1C(=O)NCCN1Cc1cccc(OC)c1OC (stereo unspecified) | inactive | –
18 | Cc1cccc(-c2noc(CCC(=O)NC3CCCC3)n2)c1 | inactive | –
19 | O=C(O)C(NS(=O)(=O)c1cccc2nsnc12)c1ccccc1 (stereo unspecified) | inactive | –
20 | CCOC(=O)c1c(C)[nH]c(C)c1S(=O)(=O)N(C)CC(=O)Nc1ccccc1C | inactive | –
21 | COc1ccc(N2CCN(C(=O)CNS(=O)(=O)c3ccc(C)c(C)c3)CC2)cc1 | – | -44% [at 5.75 µM]
22 | CC(=O)c1ccc(N2CCN(C(=O)CCNC(=O)Cn3ccc4ccccc4c3=O)CC2)cc1 | inactive | –

Row | Structure (SMILES) | Potency | activity change, negative = inhibition
23 | Cc1ccc(S(=O)(=O)N2CCCCC2)cc1NC(=O)c1cccnc1 | inactive | –
24 | CC(C)C(NC(=O)c1c(F)cccc1F)C(=O)NCc1ccncc1 (stereo unspecified) | inactive | –
25 | CCOc1cccc2cc(C(=O)OCC(=O)Nc3c(C)cccc3CC)c(=O)oc12 | inactive | –
26 | Cc1ccccc1C(=O)NCC(c1ccco1)N1CCc2ccccc21 (stereo unspecified) | inactive | –
27 | COc1ccccc1N(C)C(=O)c1cc(S(=O)(=O)N2CCc3ccccc32)cn1C | inactive | –
28 | COc1ccc(C(=O)N2CCCCC2C(=O)Nc2ccc(-n3nc(C)cc3C)cc2)o1 (stereo unspecified) | 10.4 µM (active) | –
29 | CCOC(=O)C1CN(S(=O)(=O)c2ccc(OC)cc2)c2cc(Cl)ccc2O1 (stereo unspecified) | inactive | –
30 | COc1cccc(-c2nnc(NC(=O)c3ccc(S(=O)(=O)N(CC(C)C)CC(C)C)cc3)o2)c1 | 1.65 µM (active) | –
31 | COCCN(Cc1ccccc1)C(=O)Cc1ccc(S(=O)(=O)N2CCOCC2)s1 | 9.28 µM (active) | –
32 | CCOC(=O)c1sc(NC(=O)C2CSC3(C)CCC(=O)N23)nc1C (stereo unspecified) | inactive | –
33 | c1ccc(CCC2=NCCn3cccc32)cc1 | 14.7 µM (active) | –
34 | CCC1(C)Cc2c(sc3[nH]c(=S)n(Cc4ccccc4)c(=O)c23)CO1 (stereo unspecified) | inactive | –
35 | CCc1ccccc1NC(=O)c1cccs1 | inactive | –
36 | CC(=O)N1CCN(C(=O)Nc2cccc(C(F)(F)F)c2)CC1 | inactive | –
37 | CCOc1ccc(N(CC(=O)NCCc2ccc(OC)cc2)S(C)(=O)=O)cc1 | inactive | –
38 | N#Cc1ccsc1NC(=O)CN1CCN(S(=O)(=O)c2cc(Cl)ccc2Cl)CC1 | 4.15 µM (active) | –
39 | N/C(=N\OC(=O)COc1ccc([N+](=O)[O-])cc1)c1ccc(Br)cc1 | inactive | –
40 | Cn1c(=O)c2c(n(Cc3ccccc3)c1=O)NC(=O)C2CC(=O)N1CCc2ccccc2C1 (stereo unspecified) | 11.7 µM (active) | –
41 | CCOC(=O)C1(CCOc2ccccc2)CCN(Cc2cc(OC)cc(OC)c2)CC1 | inactive | –
42 | CCOc1ccc(N2CC(C(=O)NCc3ccccn3)CC2=O)cc1 (stereo unspecified) | inactive | –
43 | OCC1(CCc2ccccc2)CCN(Cc2ccc3nsnc3c2)CC1 | 11.7 µM (active) | –
44 | CCN(CCO)C(=S)Nc1cc(C(=O)OC)ccc1C(=O)OC | inactive | –

Row | Structure (SMILES) | Potency | activity change, negative = inhibition
45 | Cc1ccc(SCc2c(C(=O)N/N=C/c3cccnc3)nnn2-c2nonc2N)cc1 | inactive | –
46 | CN(C)CCCN(C(=O)COc1ccccc1)c1nc2c(Cl)cccc2s1 | inactive | –
47 | CCN(CC)CCNC(=O)c1cc(S(C)(=O)=O)ccc1OC | inactive | –
48 | CCC1S/C(=N/N=C/c2ccco2)NC1=O (stereo unspecified) | inactive | –
49 | COc1ccc(N2C(=O)C(Cc3ccccc3)NC2=S)cc1 (stereo unspecified) | inactive | –
50 | O=C(CS(=O)(=O)c1ccccc1)Nc1ccc(S(=O)(=O)Nc2ccccn2)cc1 | inactive | –
51 | COc1cccc(Cn2cc(/C=N/NC(=O)c3cc(O)cc(O)c3)c3ccccc32)c1 | inactive | –
52 | COc1ccc(C(C#N)(CC(=O)O)c2cnccn2)cc1OC (stereo unspecified) | inactive | –
53 | CCOC(=O)C1CCN(C(=O)Nc2cccc(OC)c2)CC1 | inactive | –
54 | Cc1ccccc1OCC(=O)NNC(=O)c1ccc(-n2cncn2)c([N+](=O)[O-])c1 | inactive | –
55 | Cn1cc(Cl)c(C(=O)NNC(=S)Nc2cccc(Cl)c2)n1 | inactive | –
56 | COc1cccc(N2CC(NS(=O)(=O)c3ccc(Cl)cc3)CC2=O)c1 (stereo unspecified) | inactive | –
57 | CN(C)CCCSc1ccccc1NC(=O)/C=C/c1ccccc1 | 12 µM (active) | –
58 | COc1ccc(C(=O)COC(=O)Cn2cnc3c2c(=O)n(C)c(=O)n3C)c(OC)c1 | inactive | –
59 | Cc1ccc(S(=O)(=O)NC(=O)COc2ccccc2C)cc1 | inactive | –
60 | CCOC(=O)c1c(NC(=O)CN2C(=O)NC3(CCC(C)CC3)C2=O)sc(C)c1CC (stereo unspecified) | inactive | –
61 | C[C@H]1CCC(=O)N([C@H](CSc2ccccc2)Cc2ccccc2)CC1 | 11.7 µM (active) | –
62 | COc1ccc(Cn2c(=S)[nH]c3cc(C(=O)NCCCN4CCOCC4)ccc3c2=O)cc1 | inactive | –
63 | CC(C)(C)c1ccc(SCCc2ccncc2)cc1 | inactive | –
64 | CCN(CC(=O)Nc1c(F)cccc1F)C(=O)c1ccc(-c2ccccc2)cc1 | inactive | –
65 | O=C(COC(=O)CCc1nc2ccccc2c(=O)[nH]1)Nc1ccc(N2CCOCC2)cc1 | inactive | –
66 | NC(=O)c1c(NC(=O)CSc2nc(N)cc(=O)[nH]2)sc2c1CCCC2 | inactive | –
